mIDH1 inhibitor: inhibitors of human mutant IDH1 R132H; O75874; IDH1-R132H enzyme, NADPH consumption, diaphorase/resazurin fluorescence; Potency, µM (highest dose often 76.6 µM), without a hit: at the top dose activity change, negative = inhibition, usual class: inhibitors; 390,000 tested, 0.093% active; further: potency means the concentration at half of the fitted maximal effect; on the % scale 0 is the no-effect control and ±100 the full control effect; nearly all actives have a fitted effect of over 65% in size
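IDH1-R132H (0.5 ug/mL dispensed) in pH 7.5 Tris buffer was preincubated 30 min with compound, then given a substrate mix of 0.016 mM NADPH and 2 mM alpha-KG for 80 min at room temperature; remaining NADPH was read by diaphorase/resazurin fluorescence.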
PTHR1 ag: PTHR1 (human) receptor agonism. HEK293 GP2 PTHR1 cells, GloSensor cAMP luminescence, 1 h. Potency, µM (highest dose often 115 µM), inactives show at the highest dose activation, actives largely listed as activators. 410,000 tested, 0.075% active. Q03431; further: potency means the concentration at half of the fitted maximal effect; nearly all actives have a fitted effect of over 55% in size
Target sequence (Q03431 whole entry, looked up): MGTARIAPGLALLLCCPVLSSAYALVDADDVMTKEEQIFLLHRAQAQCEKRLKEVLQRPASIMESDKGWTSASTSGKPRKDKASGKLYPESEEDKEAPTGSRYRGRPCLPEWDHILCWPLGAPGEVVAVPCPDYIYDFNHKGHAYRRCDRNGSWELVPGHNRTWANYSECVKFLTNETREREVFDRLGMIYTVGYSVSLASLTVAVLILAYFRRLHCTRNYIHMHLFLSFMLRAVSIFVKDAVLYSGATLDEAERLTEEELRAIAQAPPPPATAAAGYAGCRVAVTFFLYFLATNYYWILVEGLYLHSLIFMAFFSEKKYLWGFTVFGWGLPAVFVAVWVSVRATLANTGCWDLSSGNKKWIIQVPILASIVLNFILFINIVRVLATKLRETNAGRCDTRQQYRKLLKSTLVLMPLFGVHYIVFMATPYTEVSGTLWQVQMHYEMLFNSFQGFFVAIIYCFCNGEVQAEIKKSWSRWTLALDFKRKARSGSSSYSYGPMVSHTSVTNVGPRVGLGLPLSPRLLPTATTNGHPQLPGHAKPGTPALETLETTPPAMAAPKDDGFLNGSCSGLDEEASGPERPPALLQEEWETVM
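HEK-293-derived GP2 cells expressing PTHR1 and a GloSensor cAMP reporter, 3,000/well, plated overnight, given luciferin plus IBMX (each 0.5 mM as added) for 1 h at 37 °C, then compound for 1 h at 37 °C. Luminescence was read after 15 min at room temperature.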
LDHA inh: LDHA (human) enzyme inhibition | P00338 | purified LDHA, NADH/diaphorase-resazurin fluorescence; stronger effect = lower value | activity change, % (values are at about 110 or 230 µM) | 480,000 tested, 0.15% active; in the data active means activity change below about -30%; inconclusive means mostly about -25% to -30%;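 further: plate controls were DMSO wells for no effect and wells without enzyme for full effect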
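Enzyme activity of human lactate dehydrogenase 5 (2 nM; 0.06 mM NADH, 0.2 mM pyruvate, 5 min, RT) is measured via a resazurin/diaphorase fluorescence readout of residual NADH.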
GLP-1R agonist: GLP-1 receptor (human) agonism | 380,000 tested, 0.007% active | HEK293 GLP-1R CRE-luciferase, luminescence, 4-6 h; cells express a hypersensitive GLP-1R form | P43220 | Potency, µM (doses to about 45.6 µM), without a hit: at the highest dose activation, actives largely listed as activators; further: potency means the concentration at half of the fitted maximal effect; % of control where 0% means no effect
GLP1R cytotox: cytotoxicity counter-screen for GLP-1 receptor inverse agonists. HEK293 cAMP-luciferase reporter cells, luminescence, 24 h. 410,000 tested, 0.13% active. Potency, µM (top dose mostly 38.3 µM), for inactives: top-dose activity change, negative = inhibition, usual class: inhibitors. AID 624418;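 further: loss of luciferase light is scored as toxicity; potency means the concentration at half of the fitted maximal effect; on the % scale 0 is the no-effect control and ±100 the full control effect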
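Step one: seed cells (200 cells/uL, DMEM with 10% Nu serum, 1% pen-strep). Step two: 12-hour incubation at 37 deg C. Step three: pin 23 nL compound, incubate 24 hr. Step four: add luciferase reagent, read luminescence 12 min later.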
GLP1R inv ag: inverse agonists of human GLP-1 receptor; HEK293 GLP-1R CRE-luciferase, luminescence, 24 h; GLP-1R form is constitutively active; Potency, µM (series often up to 38.3 µM), for the others: at the highest dose activity change, negative = inhibition, most hits filed as inhibitors; 410,000 tested, 1.6% active; AID 624417; further: potency means the concentration at half of the fitted maximal effect; on the % scale 0 is the no-effect control and ±100 the full control effect; nearly all actives have a fitted effect of over 55% in size
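Seeding at 200 cells/uL, 12 h culture, 24 hr compound treatment, then luciferase reagent and a luminescence read; cells are HEK293 stably expressing a constitutively active GLP-1R plus cAMP-responsive luciferase.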
An asterisk follows results filed as active; i = inactive; ? = inconclusive; nt = no result given; [ ] = dose if it differs, or a comment. An excerpt weighted towards active compounds, which were near 1.7% of everything screened. Unless noted, the call rests on the fitted dose curve; in most records, active means well fitted curve in the direction sought with a large enough effect; inconclusive means small, poorly fitted or top-dose-only effect, or another doubt; inactive means no such curve, though single readings can be large; an effect the other way counts as inactive or inconclusive.

SMILES	mIDH1 inhibitor	PTHR1 ag	LDHA inh	GLP-1R agonist	GLP1R cytotox	GLP1R inv ag
COC(=O)c1sc(NC(=O)CN2c3ccccc3CC2C)c(C(=O)OC)c1C (stereo unspecified)	nt	nt	3.5	nt	nt	nt
CC1(C)CC(NS(=O)(=O)c2ccc(C(C)(C)C)cc2)CC(C)(C)N1	-10.7%	-4.9%	-4.9	2.6%	-13.9%	3.55µM*
O=C(CCS(=O)(=O)c1cccc2nsnc12)N1CCN(c2cccc(Cl)c2)CC1	nt	nt	-18.4	nt	nt	nt
COc1ccc2oc(C(=O)OCC(=O)N(Cc3ccccc3)C(C)C)c(C)c2c1	2.5%	-18.9%	-6.2	15.4%	3.0%	11.2µM*
CC(=O)Nc1ccc(CNC(=O)Cc2c(F)cccc2Cl)cc1	nt	nt	5.9	nt	nt	nt
Cc1nc(CN2CCN(CCOc3ccc(Cl)cc3)CC2)no1	nt	nt	-32.0*	nt	nt	nt
CCCCN1CC(COCc2ccccc2)Oc2cccc(OCCN3C(=O)[C@@H]4[C@H](C3=O)C3C=C[C@H]4C3)c2S1(=O)=O (stereo partly specified)	6.0%	-19.5%	-1.1	-1.1%	-19.8%	10µM*
CCOC(=O)c1ccc(N=c2sc(C(=O)OC)cc(=O)n2CCCN2CCOCC2)cc1	-7.8%	-42.1%	-0.1	-6.2%	0.4%	?
CN(C)CCCN(Cc1ccccc1)C(=S)Nc1ccc(SC(F)F)cc1	3.9%	i	-4.2	15.3%	-24.9%	11.2µM*
CNC(=S)NC(C)C1CC2CCC1C2 (stereo unspecified)	nt	nt	-1.4	nt	nt	nt
CN(Cc1ccc(C(F)(F)F)cc1)C(=O)c1ccc(Oc2ccccc2)cc1	4.6%	-28.6%	2.6	0.4%	4.4%	10µM*
CCC(C)c1ccccc1NC(=O)CN(C)CCOc1ccc(Cl)cc1 (stereo unspecified)	16.1%	-3.5%	6.6	11.8%	-21.4%	10µM*
O=C(c1cccc(-c2ccco2)c1)N1CCCC(N2CCN(c3ccc(F)cc3)CC2)C1 (stereo unspecified)	7.1%	-35.1%	-3.1	-15.5%	-2.9%	10µM*
CC(=O)c1ccc(OCCCC(=O)Nc2ccc(C)c(S(=O)(=O)N3CCCCC3)c2)cc1	1.8%	-28.3%	0.1	10.0%	-4.6%	11.2µM*
CC1c2cc3c(cc2CCN1C(=O)c1ccc(Br)cc1)OCCCO3 (stereo unspecified)	3.6%	-97.1%	1.6	-8.7%	-25.1%	3.16µM*
Cc1ccc(-c2nn(C)c(=O)c3c2CCCC3)cc1S(=O)(=O)N1CCCC1	nt	nt	8.3	nt	nt	nt
COc1ccccc1C1c2[nH]c3ccccc3c2C[C@H]2C(=O)N(C3CCN(Cc4ccccc4)CC3)CC(=O)N12 (stereo partly specified)	-2.8%	i	2.2	-1.1%	-7.4%	5.62µM*
CCn1c(SCC(=O)Nc2nccs2)nnc1-c1ccc(S(=O)(=O)N2CCCCCC2)cc1	-2.4%	-9.7%	-0.2	-5.6%	-16.4%	-8.6%
O=C1CCCC2=C1C(c1ccc(Cl)c(Cl)c1)n1nnnc1N2 (stereo unspecified)	nt	nt	-0.2	nt	nt	nt
CCc1ccc(/C=C2/Sc3ccccc3N(CC(=O)NCCCN3CCOCC3)C2=O)cc1	2.3%	4.5%	0.3	-3.5%	-9.8%	8.91µM*
CCN(C(=O)c1cc2c(s1)-c1c(C)cccc1OC2)c1cc(C)ccc1C	0.0%	i	3.4	nt	31.7%	11.2µM*
O=C(CCNS(=O)(=O)c1ccc2c(c1)CCN2C(=O)C1CC1)Nc1ccc(F)c(Cl)c1	nt	nt	3.7	nt	nt	nt
CCOC(=O)c1sc2cccc(F)c2c1COC(=O)c1ccoc1C	nt	nt	2.6	nt	nt	nt
CC(C)(C)C(=O)CSc1ncnc2c1cnn2Cc1ccccc1	-1.4%	-21.2%	0.0	21.3%	0.8%	3.55µM*
O=C(c1cc(COc2ccc(F)cc2Cl)on1)N1CCN(C2CCCCC2)C(=O)C1	2.5%	-36.1%	-6.9	11.4%	-11.3%	10µM*
SMILES	mIDH1 inhibitor	PTHR1 ag	LDHA inh	GLP-1R agonist	GLP1R cytotox	GLP1R inv ag
COc1ccc2sc(-c3ccccc3OC)c(-c3ccc(OC)nc3)c2c1	8.5%	-30.8%	0.5	15.2%	9.0%	?
N#Cc1cc2ccccc2nc1SCC(=O)NC1CC1	13.9%	-2.9%	0.6	4.2%	6.1%	3.9%
Cc1ccccc1OCCC(=O)OC(C)C(=O)Nc1ccc(S(N)(=O)=O)cc1 (stereo unspecified)	nt	nt	5.6	nt	nt	nt
Nc1nccnc1C(=O)NCCc1cccc2cccnc12	nt	nt	1.2	nt	nt	nt
CC(C)=CCC[C@H](C)C[C@@H]1Cc2[nH][nH]c(=O)c2[C@@H](c2ccc(F)cc2)O1	nt	i	-1.1	5.9%	-15.8%	5.62µM*
CC1CN(Cc2ccccc2)C(=O)N(c2ccccc2)C1=O (stereo unspecified)	-0.3%	i	-4.0	-2.7%	-9.9%	2.4%
O=S(=O)(c1ccc2ccccc2c1)N1CCN(C(=S)Nc2ccc(F)c(Cl)c2)CC1	9.1%	i	-7.6	-3.8%	-21.7%	4.47µM*
COc1ccc([N+](=O)[O-])cc1NC(=S)NC(NC(C)=O)C(Cl)(Cl)Cl (stereo unspecified)	-7.9%	i	-8.3	-1.3%	2.0%	?
CCN(c1ccccc1)S(=O)(=O)c1ccc(OC)c(NC(=O)Cc2ccc(OC)c(OC)c2)c1	9.1%	-1.3%	-0.5	-1.9%	2.0%	-23.2%
Oc1ccc(-c2nc3ccc4ccccc4c3c3c2CCC3)cc1O	-22.0%	i	6.8	-10.5%	?	3.98µM*
CCOc1ccc(C2=Nn3c(nnc3-c3ccc(OC)cc3)SC2)cc1	-0.7%	i	-3.3	10µM*	-18.0%	0.0%
CN(C)c1oc(-c2ccccc2)nc1S(=O)(=O)c1ccc2c(c1)OCCO2	nt	nt	11.5	nt	nt	nt
COc1ccc(OC)c(NC(=O)CN(c2ccc(C(C)C)cc2)S(=O)(=O)c2c(C)noc2C)c1	5.3%	-2.0%	4.9	0.0%	-16.5%	?
O=C(O)CCS(=O)(=O)Nc1ccccc1	nt	nt	-4.9	nt	nt	nt
O=c1c(C=Nc2ccc(Cl)cc2)c[nH]n1-c1cccc(Cl)n1	13.6%	-2.8%[57.5 µM]	-51.7*	-2.6%	0.0%	3.7%
S=C(NC1CCCCC1)NC12CC3CC(CC(C3)C1)C2	nt	nt	-14.6	nt	nt	nt
Cc1ccc(C2CN(c3ccccc3)CC2C(=O)c2ccc(F)cc2)cc1 (stereo unspecified)	-0.9%	12.6%	3.5	-16.0%	40.7%	10µM*
CCOc1cc(CNCCCN2CCOCC2)cc(Br)c1OCc1ccccc1Cl	-11.3%	-22.2%	-9.4	5.3%	?	4.47µM*
O=C(N/N=C/c1ccc(OC(F)F)cc1OC(F)F)NC1CCCCC1	5.9%	-10.3%	-2.0	22.9%	-7.9%	4.47µM*
CCn1c(O)c(N=NC(=S)NCC2CCCO2)c2ccccc21 (stereo unspecified)	1.8%	-15.3%	-1.8	7.2%	?	2.82µM*
CCN(CC)c1nc(-c2ccccn2)nc(-c2ccccc2)c1C#N	-0.5%	-20.3%	-1.6	16.7%	?	12.6µM*

Screens as filed in PubChem.
